In the supplement of paper PMC9950053:
Structures can show the parent of a compound that is named as a salt.

Assays:
Settings in all cases: 10 µM; exposure time: 3 h pre-incubation + 3 h imaging
[1] = system: Danio rerio larvae (5 dpf); experiment: 1-h baseline activity (% time moving, periods 1-6) minus DMSO control (percentage points); higher = more locomotor activity than DMSO larvae
Procedure, shortened: (§1)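 Zebrafish larvae (wild-type, 5 dpf) were imaged every 6 s at 28.5 °C and tracked with Z-LaP Tracker after 3 h of compound exposure at 10 µM final, which continued for the 3 h of imaging. Only detections of at least 0.5 probability were kept, and larvae moving under 1% of the time were dropped. Behavioural measures are reported as the group mean minus the control mean in percentage points. Group size was 48 and control size was 844.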

[2] = system: Danio rerio larvae (5 dpf); experiment: combined optomotor response (time in upper well half, down vs up moving lines, periods 7-14) minus DMSO control (percentage points); higher = stronger optomotor response than DMSO larvae
[3] = system: Danio rerio larvae (5 dpf); experiment: habituation (activity change first vs second 5 min of 1-s interval sound, period 17) minus DMSO control (percentage points); higher = larger habituation measure than DMSO larvae
Procedure, shortened: as §1

[4] = system: Danio rerio larvae (5 dpf); experiment: excitability (activity period 17 minus period 16, 1-s interval sound) minus DMSO control (percentage points); higher = more acoustic excitability than DMSO larvae
Procedure, shortened: as §1

[5] = system: Danio rerio larvae (5 dpf); experiment: startle (activity period 16 minus period 15, 20-s interval sound) minus DMSO control (percentage points); higher = stronger startle response than DMSO larvae
Procedure, shortened: as §1

CC(C)[C@H]1CC[C@H](C(=O)N[C@H](Cc2ccccc2)C(=O)O)CC1 [Nateglinide]
1-h baseline activity [1]: 3.52

CS(=O)(=O)CCNCc1ccc(-c2ccc3ncnc(Nc4ccc(OCc5cccc(F)c5)c(Cl)c4)c3c2)o1 [Lapatinib]
1-h baseline activity [1]: -5.01
combined optomotor response [2]: -2.06

Cc1ccccc1C(=O)Nc1ccc(C(=O)N2CCCC(O)c3cc(Cl)ccc32)c(C)c1 (configuration not stated) [Tolvaptan]
habituation [3]: 2.26
combined optomotor response [2]: 4.13

CCOC(=O)[C@H](CCc1ccccc1)N[C@@H](C)C(=O)N1[C@H](C(=O)O)C[C@@H]2CCC[C@@H]21 [Ramipril]
habituation [3]: 0.42
combined optomotor response [2]: 3.49

CN1CCC[C@@H]1CCO[C@](C)(c1ccccc1)c1ccc(Cl)cc1 [Clemastine fumarate]
1-h baseline activity [1]: 1.06
combined optomotor response [2]: 7.99

N#Cc1ccc(C(c2ccc(C#N)cc2)n2cncn2)cc1 [Letrozole]
1-h baseline activity [1]: -4.77
combined optomotor response [2]: -0.923

CC(C)CN(C[C@@H](O)[C@H](Cc1ccccc1)NC(=O)O[C@H]1CO[C@H]2OCC[C@H]21)S(=O)(=O)c1ccc(N)cc1 [Darunavir]
habituation [3]: 0.657

CCOC(=O)[C@H](CCc1ccccc1)N[C@H]1CCc2ccccc2N(CC(=O)O)C1=O [Benazepril hydrochloride]
excitability [4]: 0.927
combined optomotor response [2]: 5.66

C[C@]12CCC(=O)C=C1CC[C@@H]1[C@@H]2[C@@H](O)C[C@@]2(C)[C@H]1CC[C@]2(O)C(=O)CO [Hydrocortisone]
excitability [4]: 3.96
combined optomotor response [2]: 4.58

NC(=O)c1ncn([C@@H]2O[C@H](CO)[C@@H](O)[C@H]2O)n1 [Ribavirin]
1-h baseline activity [1]: 1.15
combined optomotor response [2]: 5.43

CCOC(=O)N1CCC(=C2c3ccc(Cl)cc3CCc3cccnc32)CC1 [Loratidine]
habituation [3]: -7.35

COc1cc2nc(N3CCN(C(=O)C4COc5ccccc5O4)CC3)nc(N)c2cc1OC (configuration not stated) [Doxazosin mesylate]
habituation [3]: 0.55
combined optomotor response [2]: -3.96

CN1CC2c3ccccc3Oc3ccc(Cl)cc3C2C1 (configuration not stated) [Asenapine maleate]
1-h baseline activity [1]: 30.8
combined optomotor response [2]: -7.09

CCOC(=O)C1=C(COCCN)NC(C)=C(C(=O)OC)C1c1ccccc1Cl (configuration not stated) [Amlodipine besylate]
1-h baseline activity [1]: 0.364
excitability [4]: 1.82

C/C(O)=C(\C#N)C(=O)Nc1ccc(C(F)(F)F)cc1 [Teriflunomide]
startle [5]: -2.62
combined optomotor response [2]: -4.96

CCCc1nc(C(C)(C)O)c(C(=O)O)n1Cc1ccc(-c2ccccc2-c2nnn[nH]2)cc1 [Olmesartan]
excitability [4]: 0.0977
combined optomotor response [2]: 1.99

CC1CNc2c(cccc2S(=O)(=O)N[C@@H](CCCNC(=N)N)C(=O)N2CC[C@@H](C)C[C@@H]2C(=O)O)C1 (some centres not stated) [Argatroban]
excitability [4]: 0.775
habituation [3]: -0.107
combined optomotor response [2]: 3.86

Cc1nc(-c2ccc(OCC(C)C)c(C#N)c2)sc1C(=O)O [Febuxostat]
1-h baseline activity [1]: -2.75
combined optomotor response [2]: 1.46

CN(C)CCc1c[nH]c2ccc(Cn3cncn3)cc12 [Rizatriptan benzoate]
1-h baseline activity [1]: -3.79
combined optomotor response [2]: 6.97

CC(=O)O[C@H]1C(=O)[C@@]2(C)[C@H]([C@H](OC(=O)c3ccccc3)[C@]3(O)C[C@H](OC(=O)[C@H](O)[C@@H](NC(=O)c4ccccc4)c4ccccc4)C(C)=C1C3(C)C)[C@]1(OC(C)=O)CO[C@@H]1C[C@@H]2O [Taxol]
1-h baseline activity [1]: 1.47
combined optomotor response [2]: -0.695

CCOC(=O)C1=C(C)NC(C)=C(C(=O)OC)C1c1cccc(Cl)c1Cl (configuration not stated) [Felodipine]
1-h baseline activity [1]: -15.3
excitability [4]: -10.3
habituation [3]: -11.4

O=C1CCc2cc(OCCCCc3nnnn3C3CCCCC3)ccc2N1 [Cilostazol]
excitability [4]: 9.2
combined optomotor response [2]: 5.41

Brc1c(NC2=NCCN2)ccc2nccnc12
excitability [4]: 6.71
combined optomotor response [2]: 5.01

CCCCNc1cc(C(=O)O)cc(S(N)(=O)=O)c1Oc1ccccc1 [Bumetanide]
1-h baseline activity [1]: 3
excitability [4]: 7.06
combined optomotor response [2]: 9.27

Nc1nc2[nH]cc(CCc3ccc(C(=O)N[C@@H](CCC(=O)O)C(=O)O)cc3)c2c(=O)[nH]1 [Pemetrexed]
1-h baseline activity [1]: -1.52
combined optomotor response [2]: 1.31

O=C(Nc1c(Cl)cncc1Cl)c1ccc(OC(F)F)c(OCC2CC2)c1 [Roflumilast]
habituation [3]: -2.44
combined optomotor response [2]: -6.05

COc1cccc2c1C(=O)c1c(O)c3c(c(O)c1C2=O)C[C@@](O)(C(=O)CO)C[C@@H]3O[C@H]1C[C@H](N)[C@H](O)[C@H](C)O1 [Doxorubicin hydrochloride]
excitability [4]: 15.5
combined optomotor response [2]: -1.96

Nc1ncn([C@H]2C[C@H](O)[C@@H](CO)O2)c(=O)n1 [Decitabine]
1-h baseline activity [1]: 1.07
combined optomotor response [2]: 3.77

NS(=O)(=O)c1cc(C(=O)O)c(NCc2ccco2)cc1Cl [Furosemide]
excitability [4]: -1.6
